Hits are enriched below; roughly 12% of the tested compounds scored in any of these assays.
Sfp inh – blocks B. subtilis Sfp PPTase activity. Potency, µM, for inactives: largest response in the series, negative = inhibition, usual class: inhibitors. actives 3.5% (n = 310,000). Q9F4F7. AID 1490. Biochemical Sfp PPTase activity, qHTS;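 also: the enzyme is Sfp with the accession as filed and its product quenches rhodamine fluorescence; 0% = enzyme reaction without inhibitor and -100% = no enzyme wells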
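With Hepes-Na pH 7.6 buffer containing 10 mM MgCl2, Sfp (15 nM) modified BHQ-2-YbbR (12.5 uM) using rhodamine-CoA (5 uM). Two reads 30 minutes apart at 525/598 nm yielded each well's rate.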
G9a block – blocks human histone lysine methyltransferase G9a | Q96KQ7 | G9a H3K9 monomethylation, AlphaScreen, 2 h | Potency, µM (doses to about 102 µM), inactives show top-dose activity, negative = inhibition, actives largely listed as inhibitors | AID 504332 | actives 8.8% (n = 350,000); also: % is scaled to controls: 0 for no effect and ±100 for the full control effect; nearly all actives have a fitted effect of over 75% in size
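Enzyme 20 nM + cpd, 15 min RT; add b-H3K9 pep 500 nM / SAM 20 uM; 2 h RT; anti-H3K9me1 Ab 0.5 ug/mL + SA donor / anti-rabbit acceptor beads 20 ug/mL each, 10 min; AlphaScreen read.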
HP1b chromo inh – blocks HP1-beta chromodomain binding to methylated histone tails; P83916; AlphaScreen HP1-beta / biotin-H3K9me3 peptide binding; actives 0.56% (n = 390,000); Potency, µM (series often up to 114 µM), without a hit: top-dose activity change, negative = inhibition, most hits filed as inhibitors; also: nearly all actives have a fitted effect of over 70% in size
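HP1-beta protein (50 nM final) preincubated 30 min at room temperature with biotinylated H3(1-18)K9me3 peptide (50 nM) in PBS pH 7.4, 0.01% Tween-20, then compound added for 30 min. AlphaScreen streptavidin donor/nickel chelate acceptor beads (10 ug/mL final), 30 min dark, luminescence read.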
JMJD2A Tudor – inhibitors of human JMJD2A Tudor domain; O75164; AlphaScreen JMJD2A-Tudor / H3K4me3 peptide binding; Potency, µM (doses to about 114 µM), for inactives: at the highest dose activity change, negative = inhibition, usual class: inhibitors; actives 4.4% (n = 390,000); AID 504339; also: % is scaled to controls: 0 for no effect and ±100 for the full control effect; nearly all actives have a fitted effect of over 50% in size
BAZ2B inh – BAZ2B (human) inhibition; Q9UIF8; AlphaScreen BAZ2B-H3K14Ac peptide displacement; Potency, µM (titrated, usually from 114 µM), without a hit: top-dose activity change, negative = inhibition, most hits filed as inhibitors; actives 4.4% (n = 360,000); AID 504333; also: % is scaled to controls: 0 for no effect and ±100 for the full control effect; nearly all actives have a fitted effect of over 60% in size
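Inhibition is scored as reduced AlphaScreen emission. The BAZ2B/b-H3(5-23)K14Ac complex (50 nM each) in PBS pH 7.4, 0.01% Tween-20 meets compound (up to 110 uM) for 30 min at RT before bead addition.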
PLK1 PBD inh – PLK1 (human) polo-box domain binding inhibition | P53350 | Plk1 PBD binding of FITC phosphopeptide, fluorescence polarization | Potency, µM, for the others: max response, negative = inhibition, most hits filed as inhibitors | actives 2.8% (n = 360,000); also: series mostly up to about 57 µM; % is scaled to controls: 0 for no effect and ±100 for the full control effect; nearly all actives have a fitted effect of over 65% in size
Target sequence (P53350 whole entry, looked up, the tested form may be a part): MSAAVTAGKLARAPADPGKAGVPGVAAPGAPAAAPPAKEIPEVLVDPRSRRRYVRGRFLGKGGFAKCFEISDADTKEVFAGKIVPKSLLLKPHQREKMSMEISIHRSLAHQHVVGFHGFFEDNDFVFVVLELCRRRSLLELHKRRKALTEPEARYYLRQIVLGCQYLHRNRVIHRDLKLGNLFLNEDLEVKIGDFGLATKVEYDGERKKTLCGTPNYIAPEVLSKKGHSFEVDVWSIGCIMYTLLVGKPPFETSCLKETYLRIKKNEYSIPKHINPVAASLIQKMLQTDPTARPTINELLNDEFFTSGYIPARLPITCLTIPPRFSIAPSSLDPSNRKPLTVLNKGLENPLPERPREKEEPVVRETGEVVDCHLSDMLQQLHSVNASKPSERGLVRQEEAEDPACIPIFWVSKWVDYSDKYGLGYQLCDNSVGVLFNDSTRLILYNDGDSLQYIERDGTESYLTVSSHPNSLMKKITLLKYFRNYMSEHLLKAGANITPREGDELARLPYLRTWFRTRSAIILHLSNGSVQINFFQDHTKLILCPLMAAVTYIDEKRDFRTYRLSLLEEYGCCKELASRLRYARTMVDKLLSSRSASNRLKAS
The depositor's hits bear a star; ? = inconclusive; . = not tested or not shown; [ ] = dose if it differs, or a comment. Calls follow the shape of the dose curve; as a rule, active = well fitted curve in the direction sought with a large enough effect; inconclusive = small, poorly fitted or top-dose-only effect, or another doubt; inactive = no such curve, though single readings can be large; an effect the other way counts as inactive or inconclusive. Potency is read from the fitted curve at half-maximal effect.

SMILES	Sfp inh	G9a block	HP1b chromo inh	JMJD2A Tudor	BAZ2B inh	PLK1 PBD inh
O=C1C(=O)N(c2ccccc2)C(c2ccccc2[N+](=O)[O-])/C1=C(\O)c1ccccc1 (stereo not drawn)	13µM*	?	?	-32%	?	-11%
Oc1ccc(C=NN=Cc2ccco2)c(O)c1	.	.	20%	-24%	.	-12%
Cc1ccc(NC(=O)C(CC(C)C)NC(N)=O)cc1 (stereo not drawn)	6%	16%[59 µM]	20%	0%	11%	2%
C/C(=C\c1ccccc1)C(=O)N1CCN(Cc2ccc3c(c2)OCO3)CC1	4%	-49%	21%	0%	-23%	4%
N=C(N)SCc1cn(-c2ccccc2)nc1-c1ccc(Br)cc1	50µM*	50µM*	-10%	-27%	-31%	-3%
COc1cc([N+](=O)[O-])cc(/C=N/NC(=O)c2cccnc2)c1O	1%	.	13%	22µM*	18µM*	-6%
COCCNC(=O)C1CCCN(Cc2cccc(Cl)c2)CC1 (stereo not drawn)	.	.	.	.	.	-9%
Cc1c(C(=O)O)sc2nc(/C=C/c3cccc(F)c3)[nH]c(=O)c12	9%	3%	43%	-3%	?	-6%
C/C(=N\NC(=S)NC1CCCCC1)c1ccc(Cl)c(Cl)c1	34%	37%[59 µM]	34%	-25%	-12%	0%
COc1ccc(C2=NN(CN3C(=O)C(=O)c4ccccc43)C(c3ccc(OC)cc3)C2)cc1 (stereo not drawn)	-4%	45µM*	9%	?	?	-19%
O=C(c1ccccc1)n1c(=O)c(F)cn(COCCBr)c1=O	-9%	.	35%	-4%	3%	-5%
O=C(CN1CCOCC1)Nc1ccc2c(c1)CCC2	27%	2%	12%	-12%[11.4 µM]	-16%	27µM*
CN1CCC/C1=C/C=C1\SC(=S)NC1=O	28µM*	10µM*	-15%	-30%	?	85%
COCCCN1C(=O)C(CC(=O)NCCCN(C)C)CC(C(=O)N2CCCCCC2)=C1C (stereo not drawn)	.	.	.	.	.	-12%
CC(=O)Nc1ccc(CN2CCc3c([nH]c4ccccc34)C2c2ccccn2)cc1 (stereo not drawn)	1%	?	-9%	?	?	-10%
COc1cccc(N2CCN(c3ccc4nnc(CCC(=O)Nc5ccc(F)cc5)n4n3)CC2)c1	11%	56%	14%	-10%	-27%	-9%
O=C(NCc1ccco1)c1ccc(Br)s1	-3%	11%[12.7 µM]	-5%	-21%	?	-9%
Cc1cccc2c3c([nH]c12)CCNC3	1%	-4%[0.501 µM]	-10%	?	-36%	24µM*
CCN(CC)CCCNC(=O)C1CCC(CNS(=O)(=O)c2ccc(Cl)cc2)CC1 (stereo not drawn)	11%	6%	24%	-14%	7%	-2%
Cc1ccccc1C(=O)NNC(=S)NC(=O)c1ccccc1	-35%	4µM*	-7%	-27%	11%	-12%
COc1cc(CN2CCN(CCCSc3cc(C(C)(C)C)c(O)c(C(C)(C)C)c3)CC2)cc(OC)c1OC	-6%	.	.	.	.	.
Cc1nn2c(=O)cc(COC(=O)c3cccs3)nc2s1	.	10%[59 µM]	-17%	-16%	-13%	.
COc1ccc(-c2nc3c(c4c2C[C@H](c2ccccc2)OC4)CN(C(=O)Nc2cccc(C#N)c2)CC3)c(C)c1	15%	.	.	.	.	.
O=C(NN1C(=O)/C(=C/c2ccc(O)c(O)c2)SC1=S)c1ccccc1	-26%	6.3µM*	?	13µM*	5.6µM*	3%
CS/C(=N\S(=O)(=O)c1cccs1)NC(=O)CSc1nc2ccccc2s1	?	?	40%	?	?	11µM*
SMILES	Sfp inh	G9a block	HP1b chromo inh	JMJD2A Tudor	BAZ2B inh	PLK1 PBD inh
Cc1cc2c(cc1C)CSC(c1c(O)ccc3ccccc13)SC2	23%	?	0%	-35%	?	-8%
CC(C)(C)C1CCc2c(sc3c2C(=O)NC(c2ccco2)N3)C1 (stereo not drawn)	56µM*	10µM*	13%	?	-1%	?
COc1cc(NC(=S)N2CCCC(CO)C2)cc(OC)c1 (stereo not drawn)	?	?	13%	7%	-15%	21µM*
O=C(CBr)Nc1c2c(nn1-c1ccccc1)CSC2	-14%	22µM*	34%[57 µM]	-27%	-15%[57.1 µM]	?
O=C(CCc1ccc(S(=O)(=O)N2CCOCC2)cc1)Nc1ccc(F)c(F)c1F	.	.	24%	-19%	.	-7%
COc1ccc(N2CCN(C(=O)COC(=O)CCc3ccccc3OC)CC2)cc1	.	11µM*	-9%	-24%	-32%	2%
O=C(Nc1cc(S(=O)(=O)N2CCCCC2)ccc1O)c1ccccc1NS(=O)(=O)c1ccc(F)cc1	-6%	?	-19%	?	-27%	27µM*
COc1ccc(CCNC(=O)c2cc(-c3ccco3)nc3ccccc23)cc1	.	.	?	45µM*	.	?
COc1ccc(-n2nc3c(c2NC(=O)C24CC5CC(CC(C5)C2)C4)CS(=O)C3)cc1 (stereo not drawn)	-13%	79µM*	36%	-12%	-5%	-14%
CCCCC1CCC(CCCC(C)CCC(=O)O)CC1 (stereo not drawn)	.	4%[59 µM]	?	?	-32%	.
